In all, about 420,000 compounds went through this assay and about 50,000 (12%) were called active. Where a call stands in place of a potency, no number is given. Inconclusive results (about 26%) are left out. Calls follow the shape of the dose curve; as a rule, active = well fitted inhibition curve with a large enough effect; inconclusive = small, poorly fitted or top-dose-only effect; inactive = flat fitted curve, though single readings scatter. Only a selection was taken, and actives are over-represented in it overall.
Experiment: qHTS for Inhibitors of human tyrosyl-DNA phosphodiesterase 1 (TDP1): qHTS in cells in presence of CPT; also: nearly all actives have a fitted effect of over 55% in size
Conditions: chicken DT40 Tdp1-/-;hTDP1 cells + 20 nM CPT, ATP luminescence, 48 h; series mostly up to 46.2 µM
Procedure, shortened: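 Chicken DT40 Tdp1-/- cells complemented with human TDP1, 400 cells/well, exposed to compounds plus 20 nM camptothecin for at least 48 h at 37 C; viability read as ATP content by CellTiter-Glo luminescence.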
Potency is read from the fitted curve at half-maximal effect.

SMILES	Potency
Cn1ccc(=Nc2ccc(NC(=O)c3ccc(N=c4ccn(C)c5ccc([N+](=O)[O-])cc45)cc3)cc2)cc1	3.66 µM (active)
Cc1ccc2[nH]c3c(=O)n(CC(=O)NCCc4ccc(Cl)cc4)ncc3c2c1	inactive
CCOC(=O)c1ccc(NC(=O)Cn2cnc3cc(C)c(C)cc32)cc1	1.16 µM (active)
CC(=O)N(CN1C(=O)C2C3C=CC(C3)C2C1=O)c1cccc(Cl)c1 (centres undefined)	inactive
CCCc1cc(=O)oc2c(C)c(OCC(=O)Nc3ccccn3)ccc12	inactive
CCN(CC)c1ccc(C(=O)Nn2c(C)nc3ccccc3c2=O)cc1	inactive
Cc1cccc(OCC(O)CN2CCN(S(=O)(=O)c3ccc(C)cc3C)CC2)c1 (centres undefined)	inactive
COc1cccc(NC(=O)N(C)C[C@@H]2Oc3ncc(Br)cc3C(=O)N([C@@H](C)CO)C[C@H]2C)c1	inactive
CC1(C)CC(N(Cc2ccccc2)C(=O)Cc2ccccc2)CCO1 (centres undefined)	inactive
Cc1ccc(NS(=O)(=O)c2cccs2)cc1S(=O)(=O)N1CCCCCC1	inactive
Cc1ccc(-n2ncc3c(N4CCC(C(N)=O)CC4)ncnc32)cc1	inactive
CCC(C(=O)OC)n1cnc2c(oc3ccccc32)c1=O (centres undefined)	inactive
O=C(CC1C(=O)NCCN1CC(c1ccccc1)c1ccccc1)NCC1CCOCC1 (centres undefined)	inactive
O=C(OCC(=O)N1CCN(c2ccccc2)CC1)c1ccc([N+](=O)[O-])s1	10.3 µM (active)
CCn1c2ccccc2c2nnc(N3CCN(c4cc(C)ccc4C)CC3)nc21	inactive
Cc1cc(NS(=O)(=O)c2ccc(NC(=O)c3cccc(OC(F)F)c3)cc2)nc(C)n1	inactive
CN(CC(=O)Nc1ccc(Cl)cc1)C(=O)CNC(=O)c1ccc2ccccc2c1	inactive
Cc1ccc(-c2csc(NNC(=O)c3ccccc3)n2)cc1	4.11 µM (active)
O=C(/C=C/c1ccc(Cl)cc1)N1CCN(c2ccccc2[N+](=O)[O-])CC1	inactive
O=C(OCc1nnc(-c2ccccc2)o1)c1cc(=O)[nH]c2ccccc12	inactive
Cc1cc[n+](-c2[nH]c(=O)sc2/C=N/NC(=O)c2ccccc2[O-])cc1C	inactive
COc1cccc(-c2cc(C(=O)N/N=C/c3ccc(OC)c(COC(C)=O)c3)c3ccccc3n2)c1	8.2 µM (active)
CCOC(=O)CSc1nnc(-c2ccco2)n1C	inactive
CC(C)CN(C(=O)c1cccc(S(=O)(=O)N2CCCCC2)c1)C1CCS(=O)(=O)C1 (centres undefined)	inactive
Cc1cnc(CNc2nc(-c3cccnc3)nc3ccccc23)cn1	inactive

SMILES	Potency
OC(CBr)CN1CCCCC1 (centres undefined)	inactive
COc1ccc(-c2nnc(-c3ccc4ccccc4c3)o2)cc1	inactive
COC(=O)[C@]12CCCCC=C1N(Cc1ccccc1)C(=O)[C@H](CC(=O)NCc1ccc(C)o1)C2	inactive
CCOC(=O)C1=C(C)Nc2nc3ccccc3n2C1c1cccs1 (centres undefined)	inactive
O=C(COC(=O)c1ccc(O)cc1O)NC(=O)c1ccccc1	inactive
NC(=O)c1cc(-c2cccnc2)nc2ccc(Br)cc12	inactive
S=C(NCc1ccc2c(c1)OCO2)NCc1ccco1	inactive
N=C1C(c2nc3ccccc3[nH]2)=C(O)CN1NC(=O)c1c[nH]c2ccccc12	inactive
O=[N+]([O-])c1cc(Br)c(O)c(/C=N/Nc2nc3ccccc3s2)c1	8.2 µM (active)
CCCc1[nH]nc2c1C(c1ccc(Br)s1)C(C#N)=C(N)O2 (centres undefined)	6.51 µM (active)
COc1ccccc1S(=O)(=O)c1c(C)cc(C)[nH]c1=O	inactive
CCCNC(=O)N1CCC(c2ccc3c(c2)OCO3)CC1	inactive
COc1cc2ccccc2cc1C(=O)Nc1ccncc1	inactive
CCOC(=O)N1CCN(S(=O)(=O)c2ccc(Br)cc2)CC1	inactive
O=C(NCCc1ccccc1Cl)C1CCC(=O)N(CCCc2ccccc2)C1 (centres undefined)	inactive
COc1ccc(C2/C(=C(/O)c3ccc(OC(C)C)cc3)C(=O)C(=O)N2CCCN2CCOCC2)cc1 (centres undefined)	inactive
O=C(CNS(=O)(=O)c1ccc2ccccc2c1)Nc1ccc(F)c(F)c1F	inactive
CN(C)S(=O)(=O)c1ccc(N2CCCC2=O)c([N+](=O)[O-])c1	inactive
O=C1CC(c2ccccc2)=NN1c1ccc([N+](=O)[O-])cc1	16.4 µM (active)
CCCCNC(=O)Nc1c(C)cc(SC#N)cc1C	18.4 µM (active)
O=C(O)CSc1nnc(-c2ccc3c(c2)OCO3)n1-c1ccccc1	inactive
COc1ccc(NS(=O)(=O)c2cc3c(cc2C)N(C(C)=O)CCO3)cc1	inactive
COc1ccc(CNC(=O)COC(=O)c2c(C)nn(-c3ccccc3)c2C)cc1OC	inactive
O=C(OCC1OC(Oc2ccc(O)cc2)C(O)C(O)C1O)c1ccccc1 (centres undefined)	inactive
Cc1ccc(C(=O)N/C(=C/c2cccnc2)C(=O)O)cc1	inactive

SMILES	Potency
O=C(COC(=O)c1ccc(O)cc1O)c1ccc2c(c1)OCCO2	inactive
Cc1cc(C)cc(NC(=O)Cc2csc(C)n2)c1	inactive
CCn1c(N)c(Br)c(=O)[nH]c1=O	inactive
NC(=O)COc1ccc(NC(=O)c2ccccc2-c2ccccc2)cc1	inactive
CCN(CC)Cc1c(C(=O)N/N=C/c2cccc(OCc3ccc(F)cc3)c2)nnn1-c1nonc1N	inactive
CCOc1ccc(CNC(=O)c2cccc(Nc3nc4ccccc4n4nnnc34)c2)cc1OC	inactive
CC1CCN(Cc2nc(-c3ccc(Cl)cc3)no2)CC1	inactive
CN(CC(=O)NCc1ccc2c(c1)OCO2)CC(=O)Nc1ccc(F)c(F)c1F	inactive
COc1cccc(-c2nc3cc(C)ccc3o2)c1	inactive
COc1cc(CCC(=O)N2CCN(c3ccccc3Cl)CC2)cc(OC)c1OC	11.6 µM (active)
O=C(c1cccc(C(=O)N2CCN(c3ccc(F)cc3)CC2)c1)N1CCN(c2ccc(F)cc2)CC1	14.6 µM (active)
C[C@]12C=CC(=O)C=C1CC[C@@H]1[C@@H]2C(=O)C[C@@]2(C)[C@H]1CC[C@]2(O)C(=O)CO	inactive
Cc1ccc(S(=O)(=O)N2CCOCC2)cc1C(=O)NC(=S)N(Cc1ccccc1)C(C)C	inactive
CC1CCCCN1C(=O)Cn1c(=O)oc2cc(S(=O)(=O)N3CCCCC3)ccc21 (centres undefined)	inactive
O=C(c1cn(-c2ccccc2)nc1-c1cccnc1)N1CCCCC1	inactive
O=C(CN1CCCCCC1)NCCN1C(=O)S/C(=C\c2ccccc2Cl)C1=O	inactive
Cc1ccc(S(=O)(=O)NCCC(c2ccccc2)c2ccccc2)cc1C(=O)O	inactive
O=C(C1CCC(Cn2c(=O)c3sccc3n(Cc3ccccc3F)c2=O)CC1)N1CCCCC1 (centres undefined)	23.1 µM (active)
O=S1(=O)CSCS(=O)(=O)C1	inactive
COc1ccc(C)cc1S(=O)(=O)N1CCN(S(=O)(=O)c2cc(C(=O)O)ccc2C)CC1	inactive
CCc1ccccc1NC(=O)CN(C)C(=O)c1cc(C2CC2)nn1-c1ccccc1	inactive
Cc1cccc2cc3c(N)c(C(=O)N4CCCc5ccccc54)sc3nc12	4.11 µM (active)
C=C(C)COc1ccc(-c2ncncc2-c2ccc(OC)cc2)c(O)c1	inactive
CCc1nn(CCCN2CCN(c3cccc(Cl)c3)CC2)c(=O)n1CCOc1ccccc1	11.6 µM (active)
S=C(NCCc1ccccc1)N1CCCCC1	inactive

SMILES	Potency
CCOC(=O)n1c(SCC(=O)N(CC)CC)nc2ccccc21	inactive
Cc1c(CN2CCC(n3nccc3NC(=O)CCc3ccccc3)CC2)cnn1C	inactive
CCOc1cc(-c2cc(-c3ccc(NC(C)=O)cc3)nc(N)c2C#N)ccc1O	18.4 µM (active)
CN(C)CCNC(=O)c1[nH]nc2c1CCc1ccccc1-2	inactive
O=C(COc1ccccc1)NCCc1nc2ccccc2[nH]1	inactive
CS(=O)(=O)c1ccc(C(=O)OCC(=O)NNC(=O)COc2ccc(Cl)cc2)cc1	inactive
N#Cc1ccc(C(C(=O)NCc2ccccc2)n2c(=O)c(-c3ccco3)nc3ccccc32)cc1 (centres undefined)	20.6 µM (active)
CCOc1ccc(N2CC(C(=O)N/N=C/c3sccc3C)CC2=O)cc1 (centres undefined)	inactive
Cc1ccc(NC(=O)COC(=O)CN2CCSC2=O)cc1F	inactive
O=C(Nc1ccccc1)O/N=C1\CCCCC1c1ccc([N+](=O)[O-])cc1[N+](=O)[O-] (centres undefined)	inactive
COc1ccc(/C(N)=N/OC(=O)CCCc2ccccc2)cc1	inactive
CCCCCC(=O)N1C[C@H](O)[C@@H](n2cc(COC(=O)c3ccccc3)nn2)C[C@@H]1c1ccc(C)cc1	0.82 µM (active)
COc1ccc2c(c1)c(=O)c(S(=O)(=O)c1ccc(F)cc1)cn2CC(=O)Nc1ccc(C)cc1C	inactive
Cc1ccc(C)c(S(=O)(=O)N2CC(=O)Nc3ccccc32)c1	inactive
COc1ccc(C(=O)O/N=C(\N)c2ccccn2)cc1[N+](=O)[O-]	inactive
Cc1ccc2nc(C)cc(N/N=C/c3ccc(F)cc3)c2c1	inactive
NC(=O)C(=O)N/N=C/c1ccc([N+](=O)[O-])o1	10.6 µM (active)
O=C(COc1ccc(Cl)cc1)Nc1ccc2c(c1)OCO2	inactive
COCCCC1CCN(C(=O)C2CCC(=O)N(C3CCCCCC3)C2)CC1 (centres undefined)	inactive
CC1CN(C(=O)CCC(=O)NCc2cccnc2)c2ccccc2O1 (centres undefined)	inactive
O=C(CCC1N=C2c3ccccc3N=C(SCc3ccccc3F)N2C1=O)NCCc1ccccc1 (centres undefined)	inactive
Cc1ccccc1S(=O)(=O)N1[C@@H](c2cccc(Cl)c2)C(C(=O)O)=CC[C@H]1c1ccc(Cl)cc1	inactive
CCN1CCCC1CNC(=O)c1cc2cc(OC)c(OC)cc2[nH]1 (centres undefined)	inactive
CCCCC(c1nnnn1CS(=O)(=O)c1ccc(C)cc1)N1CCC(C(N)=O)CC1 (centres undefined)	inactive
